Consider 14 compounds from PubChem BioAssay (EPA / NIEHS).

As usually defined, the AC50 is the concentration at which the activity in the assay is half-maximal.

Where “and” joins values, the source holds several entries; their conditions need not be identical. Equal values may be shown once. Calls of active or inactive are those of the source. The calls were made as follows: active = hit-call score of the fitted dose curve at least 0.9, where 1 is the maximum; inactive = score below 0.9.

Read-out in this experiment: Interleukin-8 (IL8), CXCL8 (gene 3576)
The experiment in a line: BSK_BF4T_IL8: BioMAP Diversity Plus: BF4T Assay for Interleukin-8 (IL8) Biomarker Activity (AID 2284263). Particulars: primary human bronchial epithelial cells with fibroblasts. Here is the method:
BSK_BF4T is a cell-based, multiplexed-readout assay that uses bronchial epithelial cells and dermal fibroblasts, a human vascular primary cell, with measurements taken at 24 hours after chemical dosing in a microplate: 96-well plate.BSK_BF4T_IL8 is an assay component measured in the BSK_BF4T assay. It measures IL-8 antibody related to regulation of gene expression using ELISA technology.Data from the assay component BSK_BF4T_IL8 was analyzed at the endpoint, BSK_BF4T_IL8, in the positive analysis fitting direction relative to DMSO as the negative control and baseline of activity. Using a type of binding reporter, gain or loss-of-signal activity can be used to understand protein changes. To generalize the intended target to other relatable targets, this assay endpoint is annotated to the 'cytokine' intended target family, where the subfamily is 'interleukins'.
The levels of cell surface (or secreted, indicated by the prefix "s") biomarker endpoints were measured by ELISA. Overt cytotoxicity to cells in confluent adherent cultures (all systems other than the BT system) was assessed by measuring total protein levels using sulforhodamine B (SRB) staining in parallel cultures at the time of biomarker measurements, indicated as SRB endpoints. For proliferation assays for adherent cell types, individual cell types are cultured at sub-confluence and relative cell numbers quantified by SRB staining at time points optimized for each system (48 h: 3C and CASM3C systems; 72 h: BT and HDF3CGF systems; 96 h: SAg system). SRB was performed by staining cells with 0.1% SRB after fixation with 10% TCA and reading wells at 560 nm.Viability and proliferation of PBMC (T cells) was quantified by Alamar Blue reduction for the SAg and BT systems. For PBMC viability (referred to as PBMC Cytotoxicity within the assay endpoint names), cells were plated (75,000/well in a 96-well plate) and then chemical samples added for 1 h before addition of activators, SEB and TSST-1 (20 ng/mL final concentration each). Cells were incubated for 90 h. Then, Alamar Blue (20 uL/well) (Invitrogen, Cat DAL1100) was added for 6 h, and the plates were read with a fluorescence microplate reader at 546/580 nm (excitation/emission). For PBMC proliferation, cells were plated and activated as above but incubated for only 16 h prior to addition of Alamar Blue. Plates were read after 6 h.
Consider `FC(F)(F)C(F)(C(F)(F)F)C(F)(F)C(F)(F)CC1CO1` (centres undefined), for which the outcome was inactive.

As for `O=C(O)C(F)(F)OC(F)(F)C(F)(F)OC(F)(F)C(=O)O`, the outcome was inactive.

Consider `O=C(O)C(F)(OC(F)(F)C(F)(F)C(F)(F)F)C(F)(F)F` (centres undefined), for which the outcome was inactive.

On to `CC(O)C(F)(F)C(F)(F)F` (centres undefined), for which the outcome was inactive.

Regarding `OCC(F)(F)OC(F)(F)C(F)(F)OC(F)(F)CO`, the outcome was inactive.

`O=C(O)C=CC(F)(C(F)(F)F)C(F)(F)F`: the outcome was inactive.

For `O=C(O)C(F)(F)OC(F)(F)C(F)(F)OC(F)(F)F`, the outcome was inactive.

With `OCC(F)(F)OC(F)(F)C(F)(F)OC(F)(F)C(F)(F)OC(F)(F)F`, the AC50 is 42.8 µM (active) and 39.6 µM (active).

`NC(=O)C(F)(F)C(F)(F)F`: the outcome was inactive.

For `COC(=O)C(F)(F)C(F)(F)OC(F)(C(F)(F)F)C(F)(F)OC(F)=C(F)F` (centres undefined), the outcome was inactive.

Regarding `C=CC(=O)OCC(F)(F)C(F)F`, the result was inactive.

In the case of `O=C(O)C(F)(F)C(F)(F)C(=O)O`, the outcome was inactive.

As to `O=S(=O)(F)C(F)(F)C(F)(F)C(F)(F)C(F)(F)C(F)(F)C(F)(F)C(F)(F)C(F)(F)F`, the result was inactive.

For the compound `OCC(F)(F)OC(F)(F)C(F)(F)OC(F)(F)C(F)(F)OC(F)(F)CO`, the outcome was inactive.
